PubChem BioAssay AID1788 (Vanderbilt High Throughput Screening Facility, 2009)
A number with no mark means an inactive call. How the calls were made is not given here.

Experiment: PubChem AID 1788
Settings: MDS Pharma lead profiling panel, radioligand binding; GABAA central (rat), Flunitrazepam site; at 10 µM; active compounds read high

For `CCOC(=O)N1CCC(NCCNC(=O)c2ccccc2C)CC1`, the inhibition was -12%.
